Inconclusive results are not listed. Active and inactive are the calls of the source. Calls come from the whole dose curve.

Vitamin D3 receptor (Homo sapiens), sequence (P11473 whole entry, looked up): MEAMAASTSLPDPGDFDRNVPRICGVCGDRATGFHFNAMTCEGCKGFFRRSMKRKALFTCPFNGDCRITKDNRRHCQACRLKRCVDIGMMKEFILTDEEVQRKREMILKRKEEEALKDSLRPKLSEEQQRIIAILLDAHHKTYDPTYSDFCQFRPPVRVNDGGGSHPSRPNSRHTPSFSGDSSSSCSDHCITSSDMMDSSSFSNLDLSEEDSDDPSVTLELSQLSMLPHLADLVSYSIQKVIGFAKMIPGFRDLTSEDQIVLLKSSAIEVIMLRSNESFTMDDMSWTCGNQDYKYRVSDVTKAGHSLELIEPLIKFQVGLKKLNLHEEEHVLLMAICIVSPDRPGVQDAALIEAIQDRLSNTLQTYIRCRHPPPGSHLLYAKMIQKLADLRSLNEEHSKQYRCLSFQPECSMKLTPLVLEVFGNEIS

This experiment concerns the target Vitamin D3 receptor (Homo sapiens) (UniProt P11473). The experiment in a line: qHTS assay to identify small molecule agonists of the vitamin D receptor (VDR) signaling pathway (AID 743222). The settings on record: HEK293T VDR-UAS-bla, beta-lactamase FRET ratio, 16 h; series mostly up to 63.5 µM. An excerpt:
National Center for Advancing Translational Sciences [NCATS]
NIH Chemical Genomics Center [NCGC]
U.S. Environmental Protection Agency [EPA]
National Institutes of Environmental Health Sciences [NIEHS]
National Toxicology Program [NTP]
U.S. Food and Drug Administration [FDA]
The vitamin D receptor (VDR), a member of nuclear hormone receptor superfamily, plays a critical role in calcium homeostasis and bone metabolism. It is also involved in cell differentiation and growth, and thrombogenicity.
Tox21 Assay Protocol Summary:
VDR-bla cells were dispensed at 2,000 cells/6 uL/well into black wall/clear-bottom 1536-well plates using a Multidrop Combi (Thermo Fisher Scientific, Waltham, MA) dispenser. After the assay plates were incubated at a 37C and 5% CO2 for 4 h, 23 nL of compounds dissolved in DMSO, positive controls or DMSO only was transferred to the assay plate by a Pintool station (Kalypsys, San Diego, CA). The plates were incubated at 37C and 5% CO2 for 16 h. After 1 uL of LiveBLAzerTM B/G FRET substrate was added using a Bioraptr Flying Reagent Dispenser (FRD) workstation (Beckman Coulter, Indianapolis, IN, USA), the plates were incubated at room temperature for 2 h, and fluorescence intensity was measured by an Envision plate reader (PerkinElmer, Shelton, CT).
(In general: In qHTS, concentration-response curves come from the screen itself.)
`O=c1oc(=O)c2cc3c(=O)oc(=O)c3cc12`: the result was inactive. `O=C=Nc1ccc(Cc2ccc(N=C=O)cc2)cc1`: the result was inactive. Take `c1ccc(Nc2ccccc2)cc1`: the result was inactive. As to `CCCCC(CC)COP(=O)(OCC(CC)CCCC)OCC(CC)CCCC` (stereo not given), the outcome was inactive.

With `Cc1c(C(N)=O)cc([N+](=O)[O-])cc1[N+](=O)[O-]`, the outcome was inactive. `CC(=O)CC/C=C(\C)CCC=C(C)C`: the result was inactive. The entry for `O=C(c1ccccc1)c1ccccc1O` is “inactive”; for `Nc1ccc(S(=O)(=O)Nc2cnc3ccccc3n2)cc1` it is “inactive”; for `Cc1ccc2c(n1)Oc1ccc(C(C)C(=O)OCC(=O)N(C)C)cc1C2` (stereo not given) it is “inactive”.

Take `COc1ccc(OC)c(C(O)CNC(=O)CN)c1` (stereo not given): the outcome was inactive.

Consider `CC(CCC(=O)O)(c1ccc(O)cc1)c1ccc(O)cc1`, for which the outcome was inactive. In the case of `C[C@]12CC[C@H]3[C@@H](CCC4=CC(=O)CC[C@@]43C)[C@@H]1CC[C@@H]2C(=O)CO`, the result was inactive. With `CCCCC/C=C/C=C/C=O`, the result was inactive. Next, `COc1ccccc1/C=C/C=O`: “inactive”; `CCCc1c(OCCCCc2nn[nH]n2)ccc(C(C)=O)c1O`: “inactive”; `CC(C)=CCC/C(C)=C\CO`: “inactive”. Next, `CCCCOCCOCCO`: “inactive”; `CC(C)CC(C)(O)C#CC(C)(O)CC(C)C` (stereo not given): “inactive”. Turning to `O=S(=O)(O)c1ccc(O)cc1`, the outcome was inactive.

`CCC(C)OC(=O)c1ccc(O)cc1` (stereo not given): the outcome was inactive.

For `CC1=CC2C3CC(C=C3C)C2C1` (stereo not given), the outcome was inactive. Next, `O=C(/C=C/C=C/c1ccc2c(c1)OCO2)N1CCCCC1`: “inactive”; `COc1cc([C@@H]2c3cc4c(cc3[C@H](O)[C@H]3COC(=O)[C@H]23)OCO4)cc(OC)c1OC`: “inactive”; `O=CCCCC=O`: “inactive”. The entry for `O=CCc1ccccc1` is “inactive”; for `CC(C)Oc1ccc2c(=O)c(-c3ccccc3)coc2c1` it is “inactive”; for `S=C(NC1CCCCC1)NC1CCCCC1` it is “inactive”. The entry for `CC(C)OB(OC(C)C)OC(C)C` is “inactive”; for `COc1ccc(C(=O)CC(=O)c2ccc(C(C)(C)C)cc2)cc1` it is “inactive”; for `CCCCOCCOCCOCCO` it is “inactive”. As to `c1cc(-c2ccncc2)ccn1`, the outcome was inactive.

As for `CN(C)CCN(Cc1cccs1)c1ccccn1`, the result was inactive.

On to `CC1=CCC(C(C)(C)O)CC1` (stereo not given), for which the result was inactive. Next, `O=C(COc1ccc(Cl)cc1)N1CCN(Cc2ccc3c(c2)OCO3)CC1`: “inactive”. `CCCCC(CC)COCC1CO1` (stereo not given): the result was inactive. For `CC(C)OC(=O)C(C)(C)Oc1ccc(C(=O)c2ccc(Cl)cc2)cc1`, the result was inactive. Next, `NNc1ccc(C(=O)O)cc1`: “inactive”; `OCCO`: “inactive”; `NC=O`: “inactive”. Next, `O=C(OCc1ccccc1)c1ccccc1O`: “inactive”.

Values taken from PubChem BioAssay (Tox21).
